{"source": "PubChem BioAssay AID1845226", "about": "(National Center for Advancing Translational Sciences (NCATS), 2023)", "note": "Inconclusive results are not listed. Where a call stands in place of a potency, no number is given. The source made the active and inactive calls. Calls come from the whole dose curve; as a rule, active = well fitted inhibition curve with a large enough effect; inconclusive = small, poorly fitted or top-dose-only effect; inactive = no such curve, though single readings can be large or run the other way. Potency is the fitted concentration of half-maximal effect.", "data": [{"test": "Confirmatory fluorescence-based thiol-reactive (MSTI) qHTS assay for identification of artifact compounds", "details": "MSTI thiol-reactivity probe, 1 h; series mostly up to 39.2 µM", "outline": "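Compounds, dosed in qHTS format, were mixed with 4 uM MSTI probe in 1X PBS pH 7.4 containing 2% DMSO. After 1 hour at room temperature in the dark, fluorescence was measured.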", "values": [{"compound": "Cc1ccc(NC(=O)CCn2cccn2)cc1Cl", "Potency": "inactive"}, {"compound": "CC(C)=CCC/C(C)=C/C=O", "Potency": "inactive"}, {"compound": "O=C(O)c1ccc(-n2c(/C=C\\c3ccc(O)cc3)nc3ccccc3c2=O)cc1", "Potency": "inactive"}, {"compound": "CCOc1ccc(NC(=O)CSc2nnc3scc(-c4ccccc4)n23)cc1", "Potency": "inactive"}, {"compound": "Cc1ccc(NC(=O)Cn2c(=O)oc3cc(S(=O)(=O)N4CCCCC4)ccc32)c(Cl)c1", "Potency": "inactive"}, {"compound": "CCOC(=O)C(C)Sc1ccc2nnc(-c3ccc(F)cc3)n2n1", "note": "(stereo not given)", "Potency": "inactive"}, {"compound": "Cc1ccc(NC(=O)CC2Nc3cccc4cccc(c34)NC2=O)cc1", "note": "(stereo not given)", "Potency": "1.54 µM (active)"}, {"compound": "CC1(C)S[C@@H]2[C@H](NC(=O)[C@H](N)c3ccccc3)C(=O)N2[C@H]1C(=O)O", "Potency": "inactive"}, {"compound": "COc1cc(NC(=O)c2ccc(C)cc2)ccc1NC(=O)c1cc2ccccc2o1", "Potency": "inactive"}, {"compound": "C=C1Cc2c(Cl)cc3[nH]c4c5c3c2[C@@]2(O)[C@@H]1C[C@@H]2C(C)(C)O[C@H]5[C@@H]1CC[C@@]2(O)[C@@]35O[C@@H]3[C@@H](O)[C@@H](C(=O)O)O[C@H]5CC[C@]2(C)[C@@]41C", "Potency": "3.86 µM (active)"}, {"compound": "CC(C)C(=O)OC1=CN(Cc2ccccc2)S(=O)(=O)c2ccccc21", "Potency": "inactive"}, {"compound": "COc1ccc([C@H]2C[C@H](O)[C@@H](n3cc(C4CC4)nn3)CN2C(=O)c2cccs2)cc1", "Potency": "inactive"}, {"compound": "COc1ccc(C2C(C(=O)Nc3ccccc3)=C(C)Nc3c(C(=O)Nc4ccccc4)cnn32)cc1", "note": "(stereo not given)", "Potency": "inactive"}, {"compound": "COc1ccc(N2C(=O)CSC23C(=O)N(CC(N)=O)c2ccccc23)cc1", "note": "(stereo not given)", "Potency": "inactive"}, {"compound": "CC1CCc2noc(NC(=O)c3ccc([N+](=O)[O-])cc3)c2C1", "note": "(stereo not given)", "Potency": "2.44 µM (active)"}]}]}
